The results in this text go back to the supplement of paper PMC10503962.

Molecules are shown by their SMILES.

The assay relates to Trichuris muris adult worms. The assay is described as follows: mean motility score (Paragon pixel variance) of adult worms (arbitrary units); higher = more motile worms, i.e. less anthelmintic effect; extreme values may be limits of the assay. To be noted: 100 µM; 24 h. Summed up:
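In 96-well plates, one adult Trichuris muris worm from infected NOD SCID mice went into each well with 100 μL RPMI-1640, antibiotics and drug at 100 μM (1% v/v DMSO). After 24 h at 37°C and 5% CO2, the plates were filmed on an automated phenotyping platform. Paragon pixel-variance analysis gave the motility score, which was averaged across replicate wells.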
In the case of `Cc1ccc(Nc2nccc(N(C)c3ccc4c(C)n(C)nc4c3)n2)cc1S(N)(=O)=O` [pazopanib], the mean motility score was found to be 1830.
To `Oc1nc2ccccc2n1CCCN1CCC(n2c(O)nc3cc(Cl)ccc32)CC1` [domperidone] belongs 3910; to `C#C[C@]1(O)CC[C@H]2[C@@H]3CCC4=CC(=O)CC[C@@H]4[C@H]3CC[C@@]21CC` [levonorgestrel], 3390; to `CN(C)C/C=C/C(=O)Nc1cc2c(Nc3ccc(F)c(Cl)c3)ncnc2cc1O[C@H]1CCOC1` [afatinib], 0.
For `CCOC(=O)[C@H](CCc1ccccc1)N[C@@H](C)C(=O)N1[C@H](C(=O)O)C[C@@H]2CCC[C@@H]21` [ramipril], the mean motility score was 3060.
Compound `CC(=O)Nc1ccc(O)cc1` [acetaminophen] yielded a mean motility score of 2180.
To `CCC(C)n1ncn(-c2ccc(N3CCN(c4ccc(OC[C@H]5CO[C@](Cn6cncn6)(c6ccc(Cl)cc6Cl)O5)cc4)CC3)cc2)c1=O` (stereo partly specified) [itraconazole] belongs 1700; to `CN(C)CC[C@@H](c1ccc(Cl)cc1)c1ccccn1.O=C(O)/C=C\C(=O)O` [dexchlorpheniramine maleate], 1140.
For `C[C@@H]1C[C@H]2[C@@H]3CCC4=CC(=O)C=C[C@]4(C)[C@@]3(F)[C@@H](O)C[C@]2(C)[C@H]1C(=O)CO` [desoximetasone], the mean motility score stood at 772.
Compound `CC(C)(C(=O)c1cccnc1)c1cccnc1` [metyrapone] yielded a mean motility score of 3950.
Regarding `CC1CCc2c(N3CCC(O)CC3)c(F)cc3c(=O)c(C(=O)O)cn1c23` (stereo unspecified) [nadifloxacin], the mean motility score was determined as 2660.
